# Bioassay records: PubChem BioAssay, several laboratories
# An excerpt weighted towards active compounds, which were near 6.6% of everything screened.
# NR3A LBD binder: binders of NR3A ligand-binding domain, primary screen, biophysical, differential scanning fluorimetry, uHTS | NR3A LBD differential scanning fluorimetry, Tm shift; 0% = protein alone, 100% = glycine-bound protein | AID 1259313, 2017 | Tm shift relative to glycine control, % at 25 µM | 340,000 tested, 2.5% active | Glutamate receptor ionotropic, NMDA 3A (GRIN3A) ligand-binding domain;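 active = melting temperature shift of at least 10% of the positive control shift, at one fixed dose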
# Beta apoptosis: inhibitors of cytokine-induced beta cell apoptosis, primary screen, luminescence | AID 435005, 2010 | 300,000 tested, 0.8% active | INS-1E cytokine-induced death, ATP luminescence, 48 h; percent of positive-control rescue, neutral wells zero | protection from apoptosis, % (no concentration beside the values);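 active = Every replicate reaches about 75%, or at least half do and their mean reaches it too, limit read from the data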;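 also: 0% = cytokine-treated negative control wells and 100% = positive control rescue; higher means more ATP so stronger rescue from cytokine killing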
# CSC inhib: cancer stem cell viability inhibitors, primary screen, luminescence; inhibition, % at 7.5 µM; 300,000 tested, 1.1% active; cancer stem cell-like cells viability; in the data active = inhibition above about 75%; tested in HMLE shEcad cells
# MPTP block: mitochondrial permeability transition pore inhibitors, primary screen, biochemical, isolated mouse mitochondria, absorbance; inhibition, % at 10 µM; Ca2+ swelling absorbance, 30 min; 360,000 tested, 1.4% active; AID 602449, 2012;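 active = inhibition of 50% or more, scaled per plate between neutral and stimulator controls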;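 also: 0% = DMSO wells given calcium and 100% = 1 mM EGTA wells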
# Gli-Sufu antag: Gli-Sufu pathway antagonists, primary screen, luciferase luminescence, Sufu-KO-LIGHT cells, uHTS. inhibition, % at 5 µM. 340,000 tested, 0.74% active. Sufu-KO-LIGHT fibroblasts, Gli luciferase reporter luminescence. AID 588413, 2011;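 active = inhibition above about 55%, limit read from the data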;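 also: 0% = DMSO-treated cells and 100% = wells with medium but no cells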
# Mdm2 MdmX PPI: inhibitors of human Mdm2-MdmX association, primary screen, cell-based, luminescence, split luciferase, SaOS-2, uHTS | AID 485346, 2010 | SaOS-2 split-luciferase Mdm2/MdmX complementation | 330,000 tested, 3% active | Protein Mdm4 (Homo sapiens) + E3 ubiquitin-protein ligase Mdm2 (Homo sapiens), … | inhibition, % at 8 µM;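 active = inhibition of at least 50% at 8 µM in the primary screen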
# * = called active by the depositor; ? = inconclusive; · = not tested or not shown.
SMILES,NR3A LBD binder,Beta apoptosis,CSC inhib,MPTP block,Gli-Sufu antag,Mdm2 MdmX PPI
CC(=O)c1ccc(N2CCN(C(=O)c3ccccc3SCC(=O)NCc3ccco3)CC2)c(F)c1,0,·,·,1,5,·
COc1ccc(NC(=O)CN2CCN(C(=O)N3CCOCC3)CC2)cc1,0,-5,7,0,-5,13
Cc1cc(C)nc(NS(=O)(=O)c2ccc(NC(=O)Nc3ccccc3F)cc2)n1,11*,-2,-7,2,48,2
c1ccc(-c2nc(NCC3CCCO3)c3ccccc3n2)nc1 (stereo unspecified),0,115*,-6,0,14,13
COc1ccccc1/C=N/NC(=O)c1ccc(C)nc1,2,-2,-4,0,4,23
Cc1ccnc(NC(c2cccnc2)c2ccc3cccnc3c2O)c1 (stereo unspecified),-5,-25,1,1,17,33
CN1CCCN(Cc2nc(-c3ccc(Cl)cc3)no2)CC1,-1,-6,51,0,-1,-26
CCOC(=O)c1cnc2ccc(OCC)cc2c1N1CCN(c2ccccc2)CC1,3,105*,52,2,10,8
CC(C)=CCC[C@](C)(O[C@@H]1O[C@H](CO[C@@H]2OC[C@H](O[C@@H]3OC[C@@H](O)[C@H](O)[C@H]3O)[C@H](O)[C@H]2O)[C@@H](O)[C@H](O)[C@H]1O)C1CC[C@]2(C)C1[C@H](O)CC1[C@@]3(C)CC[C@H](O)C(C)(C)C3[C@@H](O)C[C@]12C (stereo partly specified),-2,-2,-8,4,-5,-12
CCCCN1C2=NCCCN2c2ccccc21,·,-7,-4,2,11,1
Cc1csc(NC(=O)c2cc3c(s2)-c2ccccc2OC3)n1,10*,4,16,3,-67,-37
COc1ccc(C(=O)N2CCCC(C)(C(=O)NS(=O)(=O)C3CC3)C2)c(OC)c1 (stereo unspecified),·,·,·,-2,·,·
Cc1nn(-c2ccccc2)c(C)c1-c1cc(C(=O)N/N=C/c2ccc(O)cc2)[nH]n1,8,24,75*,0,-2,22
COc1ccc([C@H]2CC(=O)C=C(/C=C/c3ccc(C(F)(F)F)cc3)C2)cc1,-1,3,34,0,-10,-4
O=C(/C=C/c1ccccc1)OCN1C(=O)c2ccccc2C1=O,1,-8,-10,-1,-9,-3
O=C(NC12CC3CC(CC(C3)C1)C2)c1ccc(-c2ccccc2Cl)o1,0,16,125*,2,24,-104
Nc1nc(=S)c2ncn(C3OC(CO)C(O)C3O)c2[nH]1 (stereo unspecified),0,-3,90*,0,-8,·
CCN(CC)C(=O)Oc1cc(=O)n(C)c2ccccc12,25*,-12,-6,-4,3,-4
CCOC(=O)C1=C(CN2CCN(C(=O)c3ccco3)CC2)NC(=O)NC1c1ccc(F)cc1 (stereo unspecified),-3,-4,-11,0,-4,8
Cc1ccc(C(=O)Nc2nnc(NC(=S)Nc3ccccc3)s2)cc1,32*,9,?,4,-5,19
CN1CCN2c3ncccc3Cc3ccccc3C2C1 (stereo unspecified),0,·,1,0,5,21
N#Cc1ccc(-c2ccc(C3Nc4ccccc4C(=O)N3O)o2)cc1 (stereo unspecified),-3,14,11,0,0,24
Cc1ccc2nc(SCC(=O)Nc3ccc(C(N)=O)cc3)[nH]c2c1,-2,-11,-15,2,-1,9
CCOc1cc(C(=O)OCC(=O)Nc2ccc(F)cc2Cl)ccc1OCC(=O)N1CCOCC1,2,·,·,-2,-2,12
O=C(Nn1c(O)c(C=C2N=c3ccccc3=N2)sc1=S)c1ccccc1,23*,-5,-9,-1,3,33
COc1cc(OC)cc(C(=O)NCC(=O)N2CCN(c3ccc(O)cc3)CC2)c1,0,-1,1,0,58*,-5
COc1ccc(C2=NOC(C(=O)N3CCN(C(=O)c4ccco4)CC3)C2)cc1OC (stereo unspecified),39*,-4,8,-1,-20,17
CSc1ccc(-c2cc3c(c4c2ccn4C)C2CCC3O2)cc1 (stereo unspecified),·,·,·,2,·,·
O=C(CSc1ccccc1)Nc1ccc(-c2nc3ccccc3[nH]2)cc1,33*,15,5,0,-58,-8
